# HT1080 IDH1KD tx: qHTS for induction of synthetic lethality in tumor cells producing 2HG: qHTS for the HT-1080-IDH1KD cell line; HT-1080 IDH1 knockdown viability, ATP luminescence, 48 h; Potency, µM (doses to about 46.1 µM), without a hit: top-dose activity, negative = toxicity, usual class: cytotoxic; 360,000 tested, 2% active;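 further: 0% = DMSO wells and -100% = cell-free medium wells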
#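 Viability of IDH1-knockdown HT-1080 fibrosarcoma cells was assessed by CellTiter-Glo after 48 h at 37 °C with titrated compound; concentration-effect curves were classified by fit quality and response size.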
# KB-V1 cytotox: qHTS assay for MDR1-selective chemotherapeutics: Primary screen using the drug-selected MDR subline cells KB-V1 | KB-V1 MDR cells viability, CellTiter-Glo, 72 h | Potency, µM (doses to about 46.1 µM), hits mostly cytotoxic | 400,000 tested, 3.4% active | AID 1347076, 2019; further: on the % scale 0 is the no-effect control and ±100 the full control effect; nearly all actives have a fitted effect of over 60% in size
#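 Readout: CellTiter-Glo luminescence, 10 min after addition. Cells: KB-V1 MDR subline, 72 h at 37 degrees C with compound. Analysis: corrected, normalized data fitted to concentration-effect curves.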
# HepG2 tox: qHTS for Inhibitors of TGF-b: Cytotox Counterscreen. HepG2 CAGA-GFP viability, ATP luminescence, 18 h. Potency, µM (highest dose often 46.1 µM), for inactives: at the highest dose activity change, negative = cytotoxicity, hits mostly cytotoxic. 410,000 tested, 0.76% active
#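 HepG2 CAGA-GFP cells (1000/well, DMEM with 1% FBS) received compound, then TGF-beta at 500 pg/mL final, and were incubated 18 hours at 37 degrees C. Viability was read by CellTiter-Glo luminescence. Media-only wells were set as complete cell-killing and DMSO as no toxicity.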
# KB-3-1 tox: qHTS assay for MDR1-selective chemotherapeutics: Primary screen using the parental adenocarcinoma cell KB-3-1; Potency, µM (series often up to 46.1 µM), hits mostly cytotoxic; 400,000 tested, 1.4% active; AID 1347075, 2019; KB-3-1 viability, CellTiter-Glo ATP luminescence, 72 h; further: on the % scale 0 is the no-effect control and ±100 the full control effect; nearly all actives have a fitted effect of over 60% in size
#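 Viability of parental KB-3-1 cells, measured by CellTiter-Glo luminescence, followed a 72 h incubation at 37 °C with pinned compounds in phenol-red-free DMEM containing 10% FBS.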
# TGFb inhibitor: qHTS for Inhibitors of TGF-b; 410,000 tested, 1.2% active; AID 588855, 2011; HepG2 CAGA-GFP TGF-b/SMAD3 reporter, GFP fluorescence, 18 h; TGF-beta stimulated, 500 pg/mL final; Potency, µM (titrated, usually from 46.1 µM), without a hit: at the top dose activity, negative = inhibition, hits mostly inhibitors; further: on the % scale 0 is the no-effect control and ±100 the full control effect; nearly all actives have a fitted effect of over 65% in size
#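 HEPG2 CAGA-GFP, 1000 cells/well; 2 h settle, 37 C; cpd via pin tool; TGF-b 500 pg/mL final; 18 h, 37 C; GFP imaging ex488/em500-530; %Activity normalised to -TGF-b and +DMSO controls; CRC fit, curve class.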
# HT1080NT lethal: qHTS for induction of synthetic lethality in tumor cells producing 2HG: qHTS for the HT-1080-NT fibrosarcoma cell line | HT-1080-NT fibrosarcoma viability, CellTiter-Glo ATP luminescence, 48 h | Potency, µM (series often up to 46.1 µM), for the others: at the top dose activity, negative = less viability, hits mostly cytotoxic | 360,000 tested, 1.6% active | AID 686970, 2013;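 further: NT is the 2HG producing partner of a matched IDH1 knockdown line; 0% = DMSO-treated cells and -100% = media-only wells without cells; nearly all actives have a fitted effect of over 55% in size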
#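 Compounds were tested in concentration-response format on HT-1080-NT cells for 48 hours at 37 degrees C. Cell viability came from CellTiter-Glo luminescence; curves were classified by r2, response magnitude and activity.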
# Starred values were filed as active, the others as inactive; i = inactive; ? = inconclusive; / = no result shown; ! = repeats disagree; [ ] = remark or other dose. Rows were chosen to be rich in hits. Some 6.6% of all compounds tested hit in one or more screens of this group. The call rests on the fitted dose curve; in most records, active means well fitted curve in the direction sought with a large enough effect; inconclusive means small, poorly fitted or top-dose-only effect, or another doubt; inactive means no such curve, though single readings can be large; an effect the other way counts as inactive or inconclusive. Potency means the concentration at half of the fitted maximal effect.
SMILES,HT1080 IDH1KD tx,KB-V1 cytotox,HepG2 tox,KB-3-1 tox,TGFb inhibitor,HT1080NT lethal
Nc1nn(-c2ccccc2)c(N)c1N=Nc1ccc2c(c1)OCO2,6.5µM*,3.3µM*,0%,7.3µM*,-14%,18µM*
CC(=O)Nc1nonc1-c1nnc(SCc2ccccc2Cl)n1C,/,i,1%,i,2%,/
COc1ccc(NC(=O)N(C)[C@H]2C[C@H]3c4[nH]c5ccccc5c4CCN3C(=O)[C@H]2[C@H](C)O)cc1,-4%,i,-19%,i,-11%,-4%
Cc1cc(C)c(NC(=O)Cn2c(=O)n(CC3CCCO3)c(=O)c3ccccc32)c(C)c1 (stereo not given),/,i,0%,i,-3%,/
Cc1nc(N2CCN(C(=O)c3ccco3)CC2)c2c3c(sc2n1)CCCC3,?,21µM*,-20%,i,?,?
O=C(NCCc1ccc(Cl)cc1)C1CCN(Cc2cc3ccccc3n2Cc2ccccc2)CC1,/,i,-29%,i,-26%,/
CCCCN1CCc2c1nc1ccc(Br)cc1c2N,?,21µM*,16µM*,i,?,?
COc1ccc(CN2CCN(C(c3ccc(F)cc3)c3ccc(F)cc3)CC2)c(OC)c1OC,?,18µM*,-28%,?,?,?
O=C(CNc1ccc(F)cc1)N/N=C/c1c(O)ccc2ccccc12,10µM*,i,-37%,?,?,?
COc1ccccc1N(CC(=O)N/N=C/c1c(O)ccc2ccccc12)S(C)(=O)=O,?,i,-1%,?,-20%,?
Cc1cc(C)c(Cn2c3ccccc3c3cnn(CC(=O)NCC(C)c4ccccc4)c(=O)c32)c(C)c1 (stereo not given),/,i,-1%,i,-1%,/
Cc1ccc(N2C(=O)CSC23C(=O)Nc2ccccc23)cc1F (stereo not given),/,i,3%,i,6%,/
O=C(CCl)N1N=C(c2ccco2)CC1c1ccco1 (stereo not given),?,?,-85%,?,11µM*,26µM*
COc1ccc(OC)c(C(C[N+](=O)[O-])c2c(C)cc3ccccn23)c1 (stereo not given),18µM*,?,-21%,?,-4%,23µM*
Cc1nc(N2CCN(c3ccccn3)CC2)c2c(C)c(C(=O)Nc3ccc(F)cc3F)sc2n1,2%,12µM*,-5%,i,-24%,5%
COc1ccc(-c2c(C)sc(NC(=O)c3ccnn3C)c2C#N)cc1,21µM*,?,9%,10µM*,9%,13µM*
O=C(NCC1CCCCC1)C1(CC2CC(c3cccc(Br)c3)=NO2)CCNCC1 (stereo not given),-30%,i,16µM*,?,?,-18%
Cc1cc(N2CCCCC2)nc(NCc2ccccc2)n1,?,?,-5%,16µM*,?,-16%
O=C(NCCC1=CCCCC1)C(=O)NCC(c1ccco1)N1CCN(c2ccccc2)CC1 (stereo not given),0%,?,18%,i,7%,5%
COc1cc([N+](=O)[O-])cc(/C=N/NC(=O)C(C)Nc2ccccc2C)c1O (stereo not given),?,12µM*,-12%,?,-13%,-28%
Cc1ccccc1OCC(=O)N/N=C/c1ccc([N+](=O)[O-])o1,?,i,-91%,i,18µM*,-26%
COc1ccc(/C=N/NC(=O)c2cccnc2)cc1CSc1ccccn1,12µM*,?,1%,?,-2%,23µM*
CCCCn1c(SCc2nc3ccccc3s2)nc2ccccc2c1=O,5%,?,0%,23µM*,-7%,4%
CCn1c(=O)c2cc(C(=O)N(C)c3cc(C)ccc3C)sc2c2ccccc21,/,i,-10%,i,-15%,/
CC(C)(C)n1ncc2c(=O)n(Cc3c(Cl)ccc(Cl)c3Cl)cnc21,/,/,-2%,/,-2%,/
SMILES,HT1080 IDH1KD tx,KB-V1 cytotox,HepG2 tox,KB-3-1 tox,TGFb inhibitor,HT1080NT lethal
Cc1cc(N2CCN(C)CC2)nc2ccc(NC(=O)Nc3ccccc3Cl)cc12,/,i,-13%,?,40%,/
Cc1ccc(C2CC(c3ccccc3)=NN2C(=S)Nc2ccccc2)o1 (stereo not given),?,5.2µM*,8%,5.8µM*,-3%,?
CCc1ccccc1NC(=O)Cn1nc(C)c2nn(-c3ccc(Cl)cc3)c(C)c2c1=O,/,/,9%,/,-7%,/
COc1ccc(C(=O)CSC#N)cc1OC,21µM*,i,-42%,i,?,?
COc1ccc([C@H]2CC(=O)C=C(c3cc(OC)ccc3OC)C2)cc1,?,23µM*,-41%,16µM*,?,?
COc1ccc(NC(=O)c2ccco2)cc1NC(=O)C(C)(C)Oc1ccc(Cl)cc1,/,i,-21%,i,?,/
Cn1nc(N)c2ncc(-c3ccc(Cl)cc3)nc21,?,7.3µM*,-14%,i,-5%,-2%
COc1ccc(/C=N/NC(=O)c2cccc(COCC(F)(F)C(F)F)c2)cc1,?,23µM*,-5%,i,0%,-11%
Cc1ccc(-n2c(NN)nc3ccccc3c2=O)c(C)c1,-20%,i,-6%,i,-18%,-23%
Cc1ccc(NC(=O)Cn2c(=O)n(CCC(=O)NCc3ccccc3Cl)c(=O)c3ccccc32)c(C)c1,/,?,-7%,i,0%,/
Cc1cccc(NC(=O)Nc2ccc(Oc3c(F)c(F)c(F)c(F)c3F)cc2)c1,6%,i,-2%,i,-32%,3%
O=C(Cn1nnc(-c2ccccc2NC(=O)c2ccccc2)n1)Nc1ccc2c(c1)OCCO2,-14%,i,-23%,?,7%,-26%
Nc1nc(=O)n(C2CC(O)C(CO)O2)cc1F (stereo not given),5.2µM*,i,3%,i,1%,-20%
Cc1ccc(NC(CNS(=O)(=O)c2ccc(Cl)cc2)c2ccccc2)cc1 (stereo not given),?,?,-83%,?,?,?
COc1ccccc1CNCC(O)(c1ccc(F)cc1)c1ccc(F)cc1,-12%,i,-48%,i,?,-17%
C[C@@H]1CN([C@@H](C)CO)S(=O)(=O)c2ccc(Br)cc2O[C@H]1CN(C)Cc1ccc(-c2ccccc2)cc1,21µM*,i,-63%,?,?,?

# Compound activity from PubChem.
